Records with an inconclusive call do not appear. A call without a number means that no potency is given here. Activity calls are given as the source filed them. Calls come from the whole dose curve; as a rule, active = well fitted inhibition curve with a large enough effect; inconclusive = small, poorly fitted or top-dose-only effect; inactive = flat fitted curve, though single readings scatter.

The target in the test is Calcium and integrin-binding protein 1 (Homo sapiens) (UniProt Q99828). Kind of test: Primary qHTS for Identification of Calcium Integrin Binding Protein 1 (CIB1) Competitor (AID 1508620).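 Note: GST tagged CIB1 binding a fluorescein labelled alphaIIb integrin peptide tracer; top concentration of the series differs between compounds.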 The settings on record: CIB1-GST / FITC-alphaIIb peptide fluorescence polarization; series mostly up to 114 µM. An outline of the steps: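 Fluorescence polarization competition: CIB1-GST (1 uM final) preincubated with compound 15 min at room temperature, then FITC-labeled alphaIIb peptide (100 nM final) added for another 15 min. Polarization read at Ex 480/Em 540.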
Sequence of Calcium and integrin-binding protein 1 (Homo sapiens) (Q99828 whole entry, looked up): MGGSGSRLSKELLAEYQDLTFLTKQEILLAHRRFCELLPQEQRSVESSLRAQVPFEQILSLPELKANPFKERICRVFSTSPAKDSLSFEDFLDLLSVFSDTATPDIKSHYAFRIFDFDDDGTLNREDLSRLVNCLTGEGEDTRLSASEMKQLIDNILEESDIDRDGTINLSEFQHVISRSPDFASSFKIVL
(In qHTS, concentration-response curves come from the screen itself.)
As for `COc1ccc([S+](=O)([O-])Nc2ccc(-c3nc4ccccc4[nH]3)cc2)cc1OC`, the Potency entry is “inactive”.
In the case of `Cn1c2cc(CO)sc2c2cnn(Cc3ccccc3F)c(=O)c21`, the Potency entry was “inactive”.
The value for `Cn1nnnc1Sc1ncnc2scc(-c3cnc(N)nc3)c12` was “inactive”; that for `O=S(=O)(c1ccc2c(c1)OCCO2)N1CCN(S(=O)(=O)c2cccc(Cl)c2F)CC1` was “inactive”; that for `c1ccc2[nH]c(-c3ccc(NCc4ccc5c(c4)OCCO5)cc3)nc2c1` was “inactive”.
The result for `O=C(c1ccc2c(c1)ncn2-c1cccc(Cl)c1)N1CCCCC1` reads “inactive”.
The result for `FC(F)(F)c1ccccc1-c1nc(NCc2ccccc2)c2ccccc2n1` reads “inactive”; that for `Cc1ccc(NS(=O)(=O)c2cc3c(cc2N2CCCCC2)NC(=O)CC3)cc1C`, “inactive”; that for `CC(C)(C)c1ccc(C(=O)Nc2ccc(-c3nc4ccccc4[nH]3)cc2)cc1`, “inactive”.
Consider `COc1cc(OC)cc(-c2nnc3n2N=C(c2cc(OC)ccc2OC)CS3)c1`, for which the Potency entry is “inactive”.
For the compound `O=C(NCc1ccccc1)C1CCN(c2nc(-c3ccc(Br)cc3)cs2)CC1`, the Potency result was “inactive”.
The result for `Cc1cccc(-n2cnc3cc(C(=O)N4CCC(c5ccccc5)CC4)ccc32)c1` reads “inactive”.
The result for `CC(=O)NC(C)c1cc(F)c2cccnc2c1O` (stereo not given) reads “inactive”; that for `O=c1c2ccccc2nc2sc(Nc3ccc(Oc4ccccc4)cc3)nn12`, “inactive”.
Consider `COc1ccc(C2Nc3cccc(OC)c3C(=O)N2Cc2ccccc2)cc1COc1ccc(NC(C)=O)cc1` (stereo not given), for which the Potency result is “inactive”.
`Cc1ccnc(CC(=S)N2CCN(c3cccc(C(F)(F)F)c3)CC2)c1`: the Potency entry is “inactive”.
As to `Cc1cccc(-n2cnc3cc(C(=O)N4CCC(Br)CC4)ccc32)c1`, the Potency result was “inactive”.
On to `Cc1csc(CNc2ncnc3ccc(-c4ccc(C(C)O)o4)cc23)n1` (stereo not given), for which the Potency result was “inactive”.
Regarding `CC(C)c1ccccc1-c1nc(NCc2ccc(-c3cccnc3)cc2)c2occc2n1`, the Potency entry was “inactive”.
Turning to `c1cncc(CNc2ncnc3ccc(-c4ccc5c(c4)OCO5)cc23)c1`, the Potency result was “inactive”.
The value for `O=C1Cc2cc(S(=O)(=O)N3CCN(c4ccc(O)cc4)CC3)ccc2N1` was “inactive”.
For `COc1cc(F)c(S(=O)(=O)N2CCCN(S(=O)(=O)c3ccc(NC(C)=O)cc3)CC2)c(F)c1`, the Potency result was “inactive”.
For the compound `Cc1cccc(-n2cnc3cc(C(=O)N4CCC(C(F)(F)F)CC4)ccc32)c1`, the Potency entry is “inactive”.
`Cc1ccc(NS(=O)(=O)c2ccc3c(c2)CCC(C)(C)O3)cc1C`: the Potency entry was “inactive”.
For `O=C(Nc1ncc(Cc2ccc(C(F)(F)F)cc2)s1)c1ccc(-c2ccc([N+](=O)[O-])cc2)o1`, the Potency result is “inactive”.
In the case of `O=C1CCCC2=C1C(c1[nH]ncc1Cl)NC(=NCc1ccccn1)N2` (stereo not given), the Potency entry is “inactive”.
Turning to `COc1ccc(C2Nc3ccccc3C(=O)N2Cc2ccccc2)cc1COc1c(C)cccc1C` (stereo not given), the Potency result was “inactive”.
Turning to `Cc1cnc(-c2ccccc2CO)nc1NCc1ccc(-c2cccnc2)cc1`, the Potency entry is “inactive”.
With `c1nc(NCCCN2CCOCC2)c2cc(-c3ccc4c(c3)OCO4)ccc2n1`, the Potency entry was “inactive”.
Take `O=C(OCC#CCSc1nnc(-c2ccc3ccccc3c2)o1)c1ccc(F)c(F)c1`: the Potency result was “inactive”.
Take `COc1ccc(C2=Nn3c(nnc3-c3ccccc3OC)SC2)cc1OCC1CC1`: the Potency result was “inactive”.
As to `O=[N+]([O-])c1cccc(S(=O)(=O)N2CCN(S(=O)(=O)c3ccc4c(c3)OCCO4)CC2)c1`, the Potency result is “inactive”.
Turning to `COc1ccc(C2Nc3ccccc3C(=O)N2Cc2ccccc2C(F)(F)F)cc1COc1ccc(NC(C)=O)cc1` (stereo not given), the Potency result is “inactive”.
As to `O=C(Cc1ccccc1)Nc1nnc(-c2ccncc2)s1`, the Potency result is “inactive”.
As for `O=C(O)CN1C(=O)/C(=C/c2ccc(-c3cccc(Cl)c3)o2)SC1=S`, the Potency result is “inactive”.
As to `Cc1ccc(OC2=NS(=O)(=O)c3ccccc32)cc1`, the Potency entry was “inactive”.
The value for `O=C(NCc1ccc(Cl)c(Cl)c1)Nc1nnc(-c2ccncc2)s1` was “inactive”.
On to `COC(=O)c1ccc(O)c2ncc(N(C)C)cc12`, for which the Potency result was “inactive”.
The value for `Cc1cccc(C)c1-n1c(SCC(=O)Nc2ccc(C(=O)O)cc2)nnc1-c1ccc([S+](=O)([O-])N2CCCC2)cc1` was “inactive”; that for `Cn1nnnc1Sc1ncnc2scc(-c3ccc([N+](=O)[O-])cc3)c12` was “inactive”.

The values above are taken from PubChem BioAssay (NCATS).
